Source: PubChem
Compounds with a hit are over-represented: about 4.6% of the library has one in this group of screens.
D1 ag: human D1 receptor agonism. P21728. HEK293 T-REx D1 cells, calcium flux, agonist mode. activation, % at 2 µM. 360,000 tested, 1% active. AID 504660; note: 0% is about no effect
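Inducible HEK293 T-REx D1 cells, force-coupled to calcium signalling, were plated at 4000 cells/well with tetracycline and held overnight at 30 C. After no-wash calcium dye loading, compound-evoked calcium rise over 180 s flagged agonists.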
D1 antagonist: antagonists of human D1 dopamine receptor; HEK293 TREx D1 cells, calcium flux, dopamine EC80; active compounds read low; P21728; 360,000 tested, 3.2% active; AID 504652; activity change, negative = inhibition, % at 10 µM; in the data active = activity change below about -30%; note: % is set by controls: 0 for no effect and ±100 for the full control effect
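Tetracycline-induced HEK293 T-REx cells with force-coupled D1 receptor were loaded with a no-wash calcium dye. Compound was added after a 10 s baseline and read kinetically for 180 s; EC80 dopamine was then added and calcium flux followed another 180 s.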
TRHR ag: activates the human TRH receptor | P34981 | TRHR cells, calcium flux fluo-8, FDSS agonist mode | activation, % at 2 µM | 360,000 tested, 0.18% active; note: 0% is about no effect
Target sequence (P34981 whole entry, looked up): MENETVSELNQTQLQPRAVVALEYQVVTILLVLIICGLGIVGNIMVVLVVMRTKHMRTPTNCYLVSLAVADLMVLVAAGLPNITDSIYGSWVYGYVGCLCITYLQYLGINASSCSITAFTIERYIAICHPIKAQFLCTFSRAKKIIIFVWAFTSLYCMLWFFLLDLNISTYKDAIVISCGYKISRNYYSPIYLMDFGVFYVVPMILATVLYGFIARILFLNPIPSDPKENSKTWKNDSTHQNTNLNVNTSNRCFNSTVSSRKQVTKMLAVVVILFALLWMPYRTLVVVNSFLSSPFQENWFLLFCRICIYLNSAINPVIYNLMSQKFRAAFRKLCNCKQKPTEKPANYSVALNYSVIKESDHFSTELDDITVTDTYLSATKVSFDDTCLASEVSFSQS
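Fluo-8-loaded TRHR cells; 10 s baseline, compound added, kinetic Ca2+ fluorescence read 1/s, agonist mode.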
D1 PAM: human D1 dopamine receptor positive modulation | P21728 | HEK293 TREx D1 cells, calcium flux, dopamine EC20 potentiation | potentiation, % at 10 µM | 360,000 tested, 0.036% active; in the data active = potentiation above about 30%; note: 0% is about no effect
TRHR PAM: allosteric enhancers of human TRH receptor; enhancement, % at 2 µM; AID 493056; 360,000 tested, 0.66% active; P34981; TRHR cells, fluo-8 calcium fluorescence, EC20 TRH enhancement; in the data active = enhancement above about 30%; note: 0% is about no effect
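TRHR-expressing cells loaded with fluo-8 calcium dye were read kinetically (ex 480/em 530) during compound addition, then stimulated with an EC20 of TRH (10 nM final). Enhancement of the Gq-mediated intracellular calcium response was scored.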
* = called active by the depositor; . = no result shown; ! = repeats disagree. Cut-off read from the data, not from the text of the source, unless noted: active = activation above about 30%; inactive = the rest.

SMILES	D1 ag	D1 antagonist	TRHR ag	D1 PAM	TRHR PAM
CN1CCN2c3ncccc3Cc3ccccc3[C@@H]2C1	4.0	-32.1*	-0.4	-11.3	17.1
Cc1ccc(N2CCN(C(=O)C3CCN(S(=O)(=O)c4ccc5c(c4)oc(=O)n5C)CC3)CC2C)cc1 (stereo unspecified)	12.2	-44.4*	-1.3	-3.1	-3.1
CCCC(=O)Nc1nnc(SCc2cc(=O)n3ccccc3n2)s1	2.3	11.2	-0.6	0.3	-0.7
O=C(OCn1nnc2ccccc2c1=O)c1ccc(Br)o1	2.8	4.0	-0.6	-1.0	33.1*
CCOC(=O)c1cccc(NC(=O)c2ncoc2-c2ccco2)c1	15.7	-38.7*	-0.7	-0.8	4.1
N=c1n(Cc2ccc(Cl)cc2)c2ccccc2n1CC(O)COc1ccccc1 (stereo unspecified)	68.1*	-6.3	1.5	-2.6	5.6
O=C(Cc1ccc(Cl)cc1)NC1CCCCCC1	4.8	5.8	-0.8	1.1	-4.1
CCOP(=O)(OCC)C(NC(=O)Nc1ccccc1)C(N)=O (stereo unspecified)	3.5	-32.1*	0.0	0.4	-3.1
N#Cc1ccc(OC(=O)c2cc(-c3ccc4c(c3)OCCO4)on2)cc1	33.4*	-8.2	-1.2	0.5	6.3
Cc1cccc(CSc2cn(CC(=O)N3CCOCC3)c3ccccc23)c1	1.6	-33.4*!	-0.2	0.9	-0.4
CC(C)c1ccc(S(=O)(=O)/N=C2\C=C(NS(=O)(=O)c3ccccc3)C(=O)c3ccccc32)cc1	2.4	-19.3	-1.3	-6.5	21.1
CCOc1ccc(S(=O)(=O)NCCC(=O)NCC(c2ccc(F)cc2)N2CCOCC2)cc1 (stereo unspecified)	0.8	-77.8*	-0.1	-17.1	1.6
Cc1ccc(NC(=O)c2ccc3c(=O)n4c(nc3c2)CCCCC4)cc1F	14.3	-24.4	-0.4	.	-1.6
CCOC(=O)/C(C#N)=C\c1cc(C)n(-c2ccccc2)c1C	3.1	-26.8	-1.1	0.4	5.0
COc1cc(CNCCCN2CCOCC2)ccc1OCC(=O)NC(C)(C)C	1.5	6.5	1.4	-6.5	-3.9
Cc1ccccc1C(=O)NC(CC(C)C)C(=O)Nc1cccc(S(=O)(=O)N(C)C)c1 (stereo unspecified)	5.6	-3.8	-0.3	6.5	-4.8
Cc1cc(OCC(=O)N2CCN(c3ccccc3)CC2)c2c(C)cc(=O)oc2c1	1.2	13.2	0.0	1.4	-1.9
CCOC(=O)Cc1csc(NC(=O)CSc2nc(N)c3c(C)c(C)sc3n2)n1	1.1	-5.3	-0.6	-0.6	-8.0
Cc1ccc(C(C)NC(=S)NCc2ccc(F)cc2)c(C)c1 (stereo unspecified)	51.4*	-0.5	5.5	-5.6	-0.7
COc1ccccc1C(=O)Nc1c(C(=O)NC(C)(C)C)oc2ccccc12	32.6*	64.2	1.3	33.4*	12.0
O=C(Cn1ncc(Cl)c(Cl)c1=O)Nc1ccc2c(c1)OCO2	0.0	-50.0*	-0.1	-8.9	2.0
CS(=O)(=O)c1oc(-c2ccc(F)cc2)nc1S(=O)(=O)c1ccc(Cl)cc1	0.9	-6.3	0.6	-1.4	48.7*
O=C(NCc1ccc(F)cc1)c1nnc(Cc2cccc(F)c2)o1	23.1	16.4	1.8	1.0	0.0
Cc1cnc(NC(=O)c2ccc3c(c2)C(=O)N(Cc2cccnc2)C3=O)s1	2.3	-32.9*	0.1	-1.9	-1.4
CCCSCCCNC(=O)CN1C(=O)COc2ccc(S(=O)(=O)N3CCCC3)cc21	2.2	-37.8*!	-0.2	3.1	5.7
SMILES	D1 ag	D1 antagonist	TRHR ag	D1 PAM	TRHR PAM
O=C(NCCN1CCOCC1)c1ccc(Cl)c(S(=O)(=O)N2CCCCC2)c1	2.7	-35.6*	0.4	6.5	-0.2
CC1=Nc2ccccc2/C1=C/c1nc(-c2ccc(C)s2)oc1O	72.6*	-17.9	17.0	-3.7	-8.0
COc1ccc(NC(=O)c2ccc(Cl)nc2)cc1S(=O)(=O)N1CCOCC1	4.3	-15.1	1.9	-0.2	-1.4
N=c1n(Cc2ccccc2)c2ccccc2n1CC(O)COc1ccc(Cl)cc1Cl (stereo unspecified)	87.4*	-6.9	2.6	32.0*	5.2
O=C(Oc1ccc2c(c1)O/C(=C\c1ccncc1)C2=O)c1ccccc1	56.2*	3.4	-0.2	-1.1	3.2
C/C(=N\NC(=O)C1CC1(c1ccccc1)c1ccccc1)c1cccc([N+](=O)[O-])c1 (stereo unspecified)	0.9	-76.8*	0.6	-4.6	-1.1
CCOC(=O)C(C)(C)N(Cc1ccccc1C)S(=O)(=O)c1ccc(Cl)c([N+](=O)[O-])c1	5.2	-0.3	-0.4	4.8	-2.4
O=C1NCCNC1(c1c[nH]c2ccccc12)C(F)(F)F (stereo unspecified)	4.0	9.3	0.0	1.8	4.4
COC(=O)c1c(NC(=O)CSc2ccccc2N)sc(C)c1C	0.9	-11.6	-0.2	-0.2	2.8
Cc1cn(C)c(CC(=O)NCc2cccc(Cl)c2)c1C(=O)O	-0.1	17.5	0.2	-0.7	11.1
Cc1ccsc1CCN1C(=O)N(c2ccccc2)C(=O)C1CC(=O)Nc1ccc(F)cc1 (stereo unspecified)	18.7	0.0	2.1	-4.0	-11.6
COc1ccc(-n2c(O)c(/C=N/Nc3nc(C)cc(C)n3)c3ccccc3c2=O)cc1OC	-2.0	16.1	0.4	2.5	-1.7
Cn1nc(C(F)(F)F)c2cc(NC(=O)OCc3ccc(F)cc3)sc21	4.5	-20.2	-0.1	-4.3	0.8
CCC(=O)Nc1nc2n(n1)C(c1ccc(OC)cc1)C=C(c1ccccc1)N2 (stereo unspecified)	68.9*	-2.7	-0.1	-2.4	-2.9
CCOC(=O)c1oc2ccccc2c1NC(=O)c1ccccc1OC	3.6	58.4	-0.2	13.8	0.5
CCOC(=O)C1=C(CS(=O)(=O)c2ccc(C)c(C)c2)NC(=O)NC1c1ccc(O)cc1 (stereo unspecified)	-2.5	-0.7	-0.1	6.3	-2.2
CCC(C)C(NC(=O)c1ccccc1NC(=O)c1ccc(OC)cc1)C(=O)NCCCn1ccnc1 (stereo unspecified)	2.2	4.9	-0.3	0.3	39.4*
Cc1csc(SCC(=O)Nc2ccc(C)c(F)c2)n1	0.9	-39.5*	-0.7	3.4	-3.0
N#C/C(=C\c1ccc[nH]1)S(=O)(=O)c1ccccc1	19.6	-31.9*	1.7	-2.3	-0.5
CC(O)CNCCOc1ccccc1OCc1ccccc1 (stereo unspecified)	7.5	-17.5	-3.3	-7.1	-1.5
Cc1cccc(C)c1NC(=O)COC(=O)C1CC1	1.5	1.2	0.8	1.4	3.7
COC(=O)c1oc2ccccc2c1NC(=O)c1ccccc1O	13.9	-43.0*	-0.6	-6.3	8.9
